Laboratory results from PubChem BioAssay (NCATS).
Active and inactive are the calls of the source. The call rests on the fitted dose curve.

Test: qHTS drug screen for cell cycle checkpoint inhibitors in PARPi-resistant BRCA-mutant ovarian cancer cell lines. (AID 1963452)
Conditions: PEO1/OlaR viability, CellTiter-Glo luminescence, 96 h; for Z-AUC: stronger effect = lower value
In short: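 PEO1, PEO4 and PEO1/OlaR ovarian cancer cells, 600 per well, exposed 96 h at 37C to a dilution series. Viability read by CellTiter-Glo luminescence, normalized to DMSO and empty wells; activity summarized as Z-AUC.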

[1] = measured here: PEO1 parental Z-AUC
Potency means the concentration at half of the fitted maximal effect.

SMILES | Potency | Z-AUC [1] | Z-AUC (measured here: PEO4 Z-AUC) | Z-AUC
CCNC(=O)c1noc(-c2cc(C(C)C)c(O)cc2O)c1-c1ccc(CN2CCOCC2)cc1 | 0.0245 µM (active) | -1.81 | -1.08 | –
Cn1c(=O)c(Oc2ccc(F)cc2F)cc2cnc(NC3CCOCC3)nc21 | – | 1.1 | 1.01 | 1.26 (inactive)
COc1cc(F)c(C(C)C)cc1-c1ccc(C(F)(F)F)cc1CN1C(=O)O[C@H](c2cc(C(F)(F)F)cc(C(F)(F)F)c2)[C@@H]1C | – | 0.239 | 0.327 | 0.469 (inactive)
NS(=O)(=O)c1ccc(Nc2nc(OCC3CCCCC3)c3[nH]cnc3n2)cc1 | – | -0.91 | -1.12 | -1.43 (inactive)
CSc1cccc(Nc2ncc3cc(-c4c(Cl)cccc4Cl)c(=O)n(C)c3n2)c1 | – | 0.39 | 0.318 | 0.438 (inactive)
COc1ccc(CCC(=O)Nc2nc3ccc(Cl)cc3s2)cc1OC | – | -0.917 | -0.954 | -1.42 (inactive)
O=c1cc(-c2ccc(O)c(O)c2)oc2cc(O)cc(O)c12 | – | 0.49 | 0.398 | 0.185 (inactive)
O=C(NC[C@H](O)CO)c1ccncc1Nc1ccc(I)cc1F | – | -0.351 | -0.367 | -0.995 (inactive)
O=C(NCCCCN1CCOCC1)c1cc2ccccc2o1 | – | 1.22 | 1.23 | 1.41 (inactive)
O=C(O)c1ccc(O)c2ncc(N3CCOCC3)cc12 | – | -0.649 | -0.698 | -0.152 (inactive)
COC(=O)N1CCN(Cc2cccc(NC(=O)Nc3ccc(C)nc3)c2F)CC1 | – | -0.204 | -0.622 | -0.162 (inactive)
CC1=C(CC(=O)O)c2cc(F)ccc2C1=Cc1ccc(S(C)=O)cc1 (stereo unspecified) | – | 0.811 | 0.523 | -0.123 (inactive)
CCC(c1ccc(O)cc1)C(CC)c1ccc(O)cc1 (stereo unspecified) | – | -0.74 | -0.679 | -0.216 (inactive)
O=C(O)CCC=CCC[C@@H]1[C@H](N2CCCCC2)[C@@H](O)C[C@@H]1OCc1ccc(-c2ccccc2)cc1 | – | -0.0252 | 0.219 | 0.918 (inactive)
COc1c(C)cnc(Cn2cnc3c(Cl)nc(N)nc32)c1C | – | -0.874 | -0.434 | -0.301 (inactive)
CC1CCN(c2cc(N3CCN(C)CC3)ccc2NC(=O)c2cc(C#N)c[nH]2)CC1 | – | -0.115 | 0.801 | -1.13 (inactive)
OC(c1cc(C(F)(F)F)nc2c(C(F)(F)F)cccc12)C1CCCCN1 (stereo unspecified) | – | 0.285 | 0.429 | 0.945 (inactive)
